Only some compounds are listed: those with a hit (about 1.2% of all), similar ones and a draw of the others.
Vc quorum ag – induces V. cholerae light production without autoinducers; V. cholerae BH1578 lux reporter, luminescence, 6 h; activation, % at 18.7 µM; 0.16% of 350,000 active; AID 588436; in the data active means activation mostly above about 9.7%, no sharp cut-off
PfHsp40 rescue – restores yeast growth despite PfHsp40 toxicity. growth rescue, % at 12.5 µM. AID 504582. 0.68% of 340,000 active. S. cerevisiae expressing PfHsp40, growth rescue, ATP luminescence; in the data active means growth rescue above about 28%, passing the limit was not always enough;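 further: yeast W303a lacking pdr1 and pdr3 grown in galactose medium; growth measured after three days at 30 °C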
Mtb betalactam – beta-lactam sensitization of Mtb H37Rv; 0.27% of 330,000 active; inhibition, % at 25 µM; AID 434955; M. tuberculosis H37Rv growth with meropenem, percent inhibition; call rule not given here;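 further: growth measured after seven days incubation then overnight dye step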
RN4220 kill – S. aureus RN4220 growth inhibition; OD600, 16 h; inhibition, % (test concentration not listed); 0.33% of 330,000 active; in the data active means inhibition above about 85%
ugtP null kill – compounds lethal to S. aureus RN4220 ugtP deletion mutant. AID 1259309. 0.54% of 330,000 active. growth inhibition, % (concentration not given with the values). OD600 growth, 16 h; in the data active means growth inhibition above about 68%
Each line names hits and unclear results; the compound was inactive in the other large screens.

CN(CCCC1CCCC1)C(=O)c1cc(COc2ccc(F)c(F)c2)on1	PfHsp40 rescue 44.3
CC1(C(=O)OCC(=O)Nc2ccc3ccccc3c2)CC1(Cl)Cl (stereo unspecified)	PfHsp40 rescue 46
O=C(Oc1cccc2cccnc12)c1ccco1	none
N#CC(=Cc1cccc(Cl)c1)c1n[nH]c(Cn2cncn2)n1	none (no result: Vc quorum ag, PfHsp40 rescue, Mtb betalactam)
O=C(NC(=S)Nc1ccc(F)cc1)C1CCCCC1	none
COc1ccc(Cl)cc1C(=O)NNC(=S)NC(=O)c1cc(-c2ccc(Cl)cc2)nc2ccccc12	RN4220 kill 114.8
O=C(CCN1C(=O)C2C3C=CC(C4CC34)C2C1=O)Oc1cccc2cccnc12 (stereo unspecified)	RN4220 kill 100, ugtP null kill 98
COc1cc2c(c(OC)c1OC)-c1ccc(O)c(=O)cc1[C@@H](NC(C)=O)CC2	PfHsp40 rescue 325 (no result: RN4220 kill, ugtP null kill)
Cc1cc(C)c(S(=O)(=O)NC2CC3CCC2C3)c(C)c1 (stereo unspecified)	PfHsp40 rescue 64.3
Cc1cccc(C2(c3cccc(C)c3)CC2C(=O)Nc2ccc([N+](=O)[O-])cc2O)c1 (stereo unspecified)	RN4220 kill 100, ugtP null kill 100
CC1CN(C(C)CO)C(=O)Cc2cc(NC(=O)CCC(F)(F)F)ccc2OC1CN(C)Cc1ccc(-c2ccccc2)cc1 (stereo unspecified)	none (no result: Vc quorum ag, PfHsp40 rescue, Mtb betalactam)
COc1ccc(S(=O)(=O)Nc2cccc3c2OC(CN(C)C)C(C)CN(C(C)CO)C3=O)cc1 (stereo unspecified)	none (no result: Vc quorum ag, PfHsp40 rescue, Mtb betalactam)
CCOc1ccc(/C=C/C(=O)c2c(O)c3ccccc3oc2=O)cc1	ugtP null kill 92
COc1ccccc1OCCNC(=O)c1ccc(C(C)(C)C)cc1	none
CC(N)Cc1cnc[nH]1 (stereo unspecified)	none (no result: Vc quorum ag, PfHsp40 rescue, Mtb betalactam)
CCCCCCc1cc2cc(-c3nnc(-c4ccccc4O)o3)c(=O)oc2cc1O	Mtb betalactam inconclusive, ugtP null kill 97
O=S1(=O)CCOCC(CC2CCCCC2)N1Cc1ccccc1F (stereo unspecified)	none (no result: Vc quorum ag, PfHsp40 rescue, Mtb betalactam)
O=C(CN1CCOCC1)NN=Cc1cccc2ccccc12	none (no result: Vc quorum ag, PfHsp40 rescue, Mtb betalactam)
CC1C=C[C@](Cc2ccccc2)(C(=O)O)N1C(=O)c1ccccc1 (stereo partly specified)	none (no result: Vc quorum ag, PfHsp40 rescue, Mtb betalactam)
CCOc1ccc2ccccc2c1C(=O)NC1C(=O)N2C1SC(C)(C)C2C(=O)O (stereo unspecified)	none (no result: Vc quorum ag, PfHsp40 rescue, Mtb betalactam)
Clc1ccc(-c2nc3ccccc3nc2-c2ccccc2)cc1	ugtP null kill 89
CCN1C(=O)C(CC(=O)Nc2ccccc2Cl)N(NC(=O)c2cccc(F)c2)C1=S (stereo unspecified)	PfHsp40 rescue 122
COc1cccc(C(=O)NC(=S)Nc2ccccc2N2CCCCC2)c1	ugtP null kill 89
COCOC=C(NC(C)=O)c1ccccc1	none (no result: Vc quorum ag, PfHsp40 rescue, Mtb betalactam)
COc1cc(NC(=O)c2ccc3c(c2)OCCO3)ccc1NC(=O)c1cccs1	PfHsp40 rescue 71
CCN(CC)c1ccc(/C=C/c2ccc3ccc(OC)cc3[n+]2CC)cc1	PfHsp40 rescue 321, RN4220 kill 100, ugtP null kill 99
CCOc1cc(C=Cc2cc(C(F)(F)F)[nH]c(=O)n2)ccc1O	none (no result: Vc quorum ag, PfHsp40 rescue, Mtb betalactam)
CCCCOc1cccc(-c2cc(C(=O)NNC(=S)NCC)c3ccccc3n2)c1	PfHsp40 rescue 47.2
O=[N+]([O-])c1cccc(S(=O)(=O)Nc2ccc(S(=O)(=O)Nc3nccs3)cc2)c1	none
CCn1cc(C(=O)Nc2ccccc2)c(=O)c2ccc(C)nc21	none (no result: Vc quorum ag, PfHsp40 rescue)
COc1ccc(C(=O)Cn2nc(CNc3ccc(Br)cc3)[n+]3c2CCCCC3)cc1	RN4220 kill 99, ugtP null kill 98
O=S(=O)(NC1CC2CCC1C2)c1ccc2c(c1)OCCO2 (stereo unspecified)	none
CC(=O)N1CCN(c2ccc(NC(=O)c3ccc([N+](=O)[O-])o3)cc2Cl)CC1	RN4220 kill 99.1, ugtP null kill 99.7
Cc1onc(-c2c(Cl)cccc2Cl)c1C(=O)N[C@@H]1C(=O)N2[C@@H]1SC(C)(C)[C@@H]2C(=O)O	none
Cc1nn(-c2ccccc2)c2c1C1(C(=O)N(C)c3ccccc31)C(C#N)=C(N)O2 (stereo unspecified)	none
C#CCOCCOCCOCCNc1nc(N2CCN(C(=O)C(C(C)C)n3cc(CCO)nn3)CC2)nc(N2CCN(C(=O)C(C(C)C)n3cc(CCO)nn3)CC2)n1 (stereo unspecified)	none (no result: Vc quorum ag, PfHsp40 rescue, Mtb betalactam)
CCCCCCCCSc1n[nH]c(N)n1	none
COc1cccc(CSc2nc3ccccc3cc2C=O)c1	ugtP null kill 98
CCc1ccc(S(=O)(=O)N(C(=O)c2ccncc2)c2ccc(OC(=O)c3ccncc3)cc2)cc1	PfHsp40 rescue 234
Cc1ccccc1-c1noc(-c2ccc(Cl)cc2)n1	none
CCCC1CCC(c2ccc(C(N)=O)cc2)CC1 (stereo unspecified)	none
Cc1ccc(C=NNC(=O)c2cccc(S(=O)(=O)N3CCOCC3)c2)o1	none (no result: Vc quorum ag, PfHsp40 rescue, Mtb betalactam)
O=C(NN=Cc1ccc([N+](=O)[O-])o1)c1cn(-c2ccccc2)nc1-c1ccc(Cl)cc1	RN4220 kill 99, ugtP null kill 99 (no result: Vc quorum ag, PfHsp40 rescue, Mtb betalactam)
Cc1ccc(C(C)C)c(OCc2nn(CC(=O)c3ccc(OC(F)F)cc3)c3[n+]2CCCCC3)c1	RN4220 kill 100, ugtP null kill 95
CNC(=O)c1sc(-c2ccccc2)nc1C	PfHsp40 rescue 93
Cc1cc(C)c2c(c1)cc(C)c1nnc(SCC(=O)N3CCCc4ccccc43)n12	ugtP null kill 96
Cc1sc(NC(=O)c2ccco2)c(C(c2ccccc2)N2CCC(C)CC2)c1C (stereo unspecified)	ugtP null kill active
CCc1ccccc1N1C(=O)CC(N2CCc3ccccc32)C1=O (stereo unspecified)	PfHsp40 rescue 69.0
O=S(=O)(Nc1cccnc1Cl)c1ccc(-c2ccccc2)cc1	RN4220 kill 89
Cc1ccnc(NS(=O)(=O)c2ccc(NC(=O)C3CCCCC3)cc2)n1	none
CC(C)Oc1ccc(CNC(=O)Cn2c(=O)c3cccn3c3cccnc32)cc1	none
CCC1=NN(C(=O)c2ccccc2O)C(O)(c2ccccc2)C1 (stereo unspecified)	PfHsp40 rescue 83 (no result: RN4220 kill, ugtP null kill)
Cc1ccc(COc2ccccc2-c2cc(C(=O)NN=Cc3cccnc3)[nH]n2)cc1	none (no result: Vc quorum ag, PfHsp40 rescue, Mtb betalactam)
Cc1ccc(-n2nc3c(n2)C(=NO)CCC3=NO)cc1	none (no result: Vc quorum ag, PfHsp40 rescue, Mtb betalactam)
COC(=O)CCn1[nH]c(=O)c2ccccc2c1=O	none
CC(NC(=O)c1ccc2c(c1)OCCO2)C(=O)O (stereo unspecified)	none
N/C(=N\OC(=O)c1ccc2ccccc2c1)c1ccccc1Cl	PfHsp40 rescue 87
CCC(CC)NC(=O)c1ccc2c(c1)OCCO2	Vc quorum ag 25
CCc1ccccc1NC(=O)CC1SC(=Nc2nccs2)N(CC)C1=O (stereo unspecified)	none (no result: Vc quorum ag, PfHsp40 rescue, Mtb betalactam)
COc1ccc(OC)c(/C=C2\SC(=S)N(NS(=O)(=O)c3ccccc3)C2=O)c1	none
CCCCCc1ccc(-c2nnc(N)s2)cc1	none
CC(=O)N[C@H]1C[C@@H]1c1ccccc1	none

Screens deposited in PubChem by several laboratories.
